# In PubChem BioAssay (NCATS):
# Values joined by “and” are separate entries in the source; they are usually repeats but may differ in a detail not shown here. Equal entries are not always repeated. Records with an inconclusive call do not appear. A call without a number means that no potency is given here. Unmarked numbers belong to inactive results. Active and inactive are the calls of the source. The call rests on the fitted dose curve; in most records, active means well fitted curve in the direction sought with a large enough effect; inconclusive means small, poorly fitted or top-dose-only effect, or another doubt; inactive means no such curve, though single readings can be large; an effect the other way counts as inactive or inconclusive. Square brackets hold non-standard residues; d marks the D form. Peptide text beside a SMILES is read from it. PhLac = O=C(O)[CH](O)Cc1ccccc1; NMeV = CN[CH](C(=O)O)C(C)C
# Tests used:
# [1] = target: Cellular tumor antigen p53 (Homo sapiens) (UniProt P04637); experiment: Primary qHTS for small molecule compounds that upregulate eGFP-tagged delta133p53alpha (in N-terminal) cells. (AID 2060322); conditions: NCI-H358 eGFP-delta133p53alpha fluorescence, 24 h; activation: hits give high values; further: nearly all actives have a fitted effect of over 75% in size; further: potency means the concentration at half of the fitted maximal effect;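 on activation: cells pre-induced with doxycycline then dosed without doxycycline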
# Sequence of Cellular tumor antigen p53 (Homo sapiens) (P04637 whole entry, looked up): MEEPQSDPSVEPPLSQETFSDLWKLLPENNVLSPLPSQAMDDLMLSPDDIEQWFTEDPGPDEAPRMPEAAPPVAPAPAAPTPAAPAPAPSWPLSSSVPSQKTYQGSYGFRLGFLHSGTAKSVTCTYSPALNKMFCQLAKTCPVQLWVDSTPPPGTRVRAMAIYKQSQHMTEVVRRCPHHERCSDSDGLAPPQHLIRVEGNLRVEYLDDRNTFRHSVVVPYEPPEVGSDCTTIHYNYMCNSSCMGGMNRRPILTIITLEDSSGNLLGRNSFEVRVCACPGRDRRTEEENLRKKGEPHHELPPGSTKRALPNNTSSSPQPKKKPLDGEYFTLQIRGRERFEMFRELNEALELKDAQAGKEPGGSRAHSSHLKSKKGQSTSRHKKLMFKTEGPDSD
# Method in brief: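 NCI-H358 cells pre-induced 24 h with 10 ng/ml doxycycline for eGFP-delta133p53alpha, plated dox-free and exposed 24 h at 37C to titrated compounds. Fixed, Hoechst-stained; gated GFP peak intensity by laser scanning cytometry, normalized to DMSO (0%) and 57.5 uM 5-azacytidine (100%).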
# [2] = target: Aldehyde dehydrogenase, mitochondrial (Homo sapiens) (UniProt P05091); experiment: qHTS for Inhibitors of the Aldehyde Dehydrogenase Family (ALDH2) Primary screen (AID 2061308); conditions: ALDH2 enzyme inhibition qHTS, 1536-well; series mostly up to 56 µM; further: nearly all actives have a fitted effect of over 55% in size
# [3] = target: Retinaldehyde dehydrogenase 3 (Homo sapiens) (UniProt P47895); experiment: qHTS for Inhibitors of the Aldehyde Dehydrogenase Family (ALDH1A3) Primary screen (AID 2061315); conditions: ALDH inhibition qHTS; series mostly up to 56 µM
Structure (SMILES),activation [1],Potency [2],Potency [3],Potency [1],"activity change, negative = inhibition [2]","activity change, negative = inhibition [3]"
N#C[C@@H]1C[C@H](F)CN1C(=O)CNC1[C@H]2CN(C(=O)c3ccc(F)cc3)C[C@@H]12 (stereo not given in full),-1%,inactive,inactive,–,–,–
C=CC[C@]12C[C@@H](OC)C(=O)C(OC)=C1O[C@@H](c1cc(OC)c3c(c1)OCO3)[C@@H]2C,-13.4%,inactive,inactive,–,–,–
OC[C@H]1O[C@H](O[C@]2(CCl)O[C@H](CCl)[C@@H](O)[C@@H]2O)[C@H](O)[C@@H](O)[C@H]1Cl,-5.86% and -10%,inactive,inactive,–,–,–
CC12CC34CC(O)C5C(CO)(CO)CC(=O)CC5(C)C3CC1C2C4 (stereo not given),5.34%,inactive,inactive,–,–,–
C=C1C(O[C@@H]2O[C@H](CO)[C@@H](O)[C@H](O)[C@@H]2O)CC2C(C)(C)C(O)CCC2(C)C1CC/C(C)=C\CO (stereo not given in full),6.11%,inactive,inactive,–,–,–
COc1c2c(c(C)c3c1C(=O)OC3)OC1(C)CC(O)C34OC(OC)(OC3(C)C)C(O)CC4(C)C1C2 (stereo not given),-2.29%,inactive,inactive,–,–,–
CC(=O)O[C@H]1[C@H](O[C@H]2[C@@H]3C=CO[C@@H](O[C@@H]4O[C@H](CO)[C@@H](O)[C@H](O)[C@H]4O)[C@@H]3[C@@]3(CO)O[C@@H]23)O[C@@H](C)[C@H](OC(=O)/C=C/c2ccccc2)[C@H]1OC(=O)/C=C/c1ccccc1,-7.63%,inactive,inactive,–,–,–
C=C1C(OC2OC(CO)C(O)C(O)C2O)CC2C(C)(C)C(O)CCC2(C)C1CC/C(C)=C\COC(=O)CC(=O)O (stereo not given),0.763%,inactive,inactive,–,–,–
CC(=O)OC1C[C@@]2(C)[C@@H](CC[C@@H](C)[C@]23Cc2c(O)cc4c(c2O3)CNC4=O)C(C)(C)[C@@H]1O (stereo not given in full),9.92%,inactive,inactive,–,–,–
CC(C(=O)O)C1CCC2(C)C3C(=O)C=C4C(CCC(=O)C4(C)C)C3(C)CCC12C (stereo not given),-15.2%,inactive,inactive,–,–,–
CCCCn1c(-c2ccccc2)nc(-c2ccccc2)c1CN(Cc1ccc2c(c1)OCO2)Cc1ccc2c(c1)OCO2,-10%,inactive,inactive,–,–,–
C=C[C@@]12COC(=O)C(=C)[C@@H]1[C@@H](O)[C@H](C(=C)C(=O)OC)[C@@H](O)C2,-7.63%,inactive,inactive,–,–,–
O=C(OCC(O)CO[C@@H]1O[C@H](C(=O)O)[C@@H](O)[C@H](O)[C@H]1O)c1ccccc1 (stereo not given in full),-13%,inactive,inactive,–,–,–
CC(=O)O[C@H]1C[C@@](O)(C(C)C)C2[C@@H](OC(=O)c3ccc(O)cc3)C[C@@]3(C)O[C@H]3C[C@]21C (stereo not given in full),-6.11%,inactive,inactive,–,–,–
C/C(CO)=C1/CCC23COC(C2)C(O)(C(=O)O)CCC13 (stereo not given),0%,inactive,inactive,–,–,–
CC(C)S(=O)(=O)NC[C@H](C)c1ccc(NC(=O)c2cc(F)cc(F)c2)cc1,-15%,inactive,inactive,–,–,–
C[C@@H]1O[C@@H](O[C@H]2[C@@H]3C=CO[C@@H](O[C@@H]4O[C@H](CO)[C@@H](O)[C@H](O)[C@H]4O)[C@@H]3[C@@]3(CO)O[C@@H]23)[C@H](OC(=O)/C=C/c2ccccc2)[C@H](O)[C@H]1O,4.46%,inactive,inactive,–,–,–
COc1ccc(-n2[nH]c3c(cnc4ccccc43)c2=O)cc1,-9.55%,inactive,inactive,–,–,–
NC(=NCCCCCCN=C(N)/N=C(\N)Nc1ccc(Cl)cc1)/N=C(\N)Nc1ccc(Cl)cc1,–,inactive,inactive,30.1 µM (active),–,–
C[C@@H]1C(=O)OC[C@H]2C(C(=O)O)=C[C@@H]3CC(C)(C)C[C@]312,-6.87%,inactive,inactive,–,–,–
COc1ccc(/C=C/C(=O)O[C@@H]2[C@@H](O)[C@H](C)O[C@@H](O[C@H]3[C@@H]4C=CO[C@@H](O[C@H]5O[C@@H](CO)[C@H](O)[C@@H](O)[C@@H]5O)[C@@H]4[C@@]4(CO)O[C@@H]34)[C@@H]2OC(C)=O)cc1,-12.5%,inactive,inactive,–,–,–
O=C1CCC=CC1(O)C(=O)OCc1ccccc1O[C@@H]1O[C@H](CO)[C@@H](O)[C@H](O)[C@H]1O (stereo not given in full),15.3%,inactive,inactive,–,–,–
CCC(C)CC(=O)OC1C(=O)C(CO)=CC(O)C1C(C)C (stereo not given),–,inactive,inactive,23.9 µM (active),–,–

Structure (SMILES),activation [1],Potency [2],Potency [3],Potency [1],"activity change, negative = inhibition [2]","activity change, negative = inhibition [3]"
COc1cc(/C=C/CO)ccc1O[C@@H]1O[C@H](CO)[C@@H](O)[C@H](O)[C@H]1O,-6.25%,inactive,inactive,–,–,–
C[C@H](NC(c1cccc(C[P+](=O)O)c1)[C@H](C)O)c1ccc(Cl)c(Cl)c1 (stereo not given in full),9%,inactive,inactive,–,–,–
C/C=C(\C)C(=O)OC[C@H]1O[C@@H](O[C@H]2[C@@H](O[C@H]3O[C@H](COC(=O)/C(C)=C/C)[C@@H](O)[C@H](O)[C@H]3O[C@@H]3O[C@H](CO)[C@@H](O)[C@H](OC(=O)/C(C)=C/C)[C@H]3O)O[C@H](COC(=O)/C(C)=C/C)[C@@H](O)[C@@H]2O)[C@H](O)[C@@H](O)[C@@H]1O,-25.2%,inactive,inactive,–,–,–
CN[C@H](CC(C)C)C(=O)N[C@H]1C(=O)N[C@@H](CC(N)=O)C(=O)N[C@H]2C(=O)N[C@H]3C(=O)N[C@H](C(=O)N[C@H](C(=O)O)c4cc(O)cc(O)c4-c4cc3ccc4O)[C@H](O[C@H]3C[C@](C)(N)[C@@H](O)[C@H](C)O3)c3ccc(c(Cl)c3)Oc3cc2cc(c3O[C@@H]2O[C@H](CO)[C@@H](O)[C@H](O)[C@H]2O[C@H]2C[C@](C)(NCc3ccc(-c4ccc(Cl)cc4)cc3)[C@@H](O)[C@H](C)O2)Oc2ccc(cc2Cl)[C@H]1O,27%,inactive,inactive,–,–,–
C=C1C(=O)OC2C1C(O)CC1(C)C(O)CCC(C=O)C21 (stereo not given),13.4%,inactive,inactive,–,–,–
CC[C@H](C)/C=C(C)/C=C/C1=CC2=CC(=O)[C@]3(C)OC(=O)[C@@H](C(C)=O)[C@@H]3C2=CO1,–,inactive,inactive,18.6 µM (active),–,–
C/C(=C\CCC1(C)C2CC3C(C2)C31C)C(=O)O (stereo not given),5.36%,inactive,inactive,–,–,–
C=CC(C)(O)CC/C=C(/C)C(=O)OC1C(OC2OCC(OC3OC(CO)C(O)C(O)C3O)C(OC3OCC(O)C(OC4OC(C)C(O)C(O)C4O)C3O)C2O)COC(OC(=O)C23CCC(C)(C)CC2C2=CCC4C5(C)CCC(OC6OC(CO)C(OC7OC(CO)C(O)C(OC8OCC(O)C(O)C8O)C7O)C(O)C6O)C(C)(C)C5CCC4(C)C2(C)CC3O)C1O (stereo not given),-12.2%,–,–,–,0.572% [at 11.2 µM],8.04% [at 11.2 µM]
COc1ccc(C[C@H]2COC(=O)[C@@H]2Cc2ccc(O[C@@H]3O[C@H](CO)[C@@H](O)[C@H](O)[C@H]3O)c(OC)c2)cc1OC,15.2%,inactive,inactive,–,–,–
Cc1cc(O)c(C(C)C)cc1O[C@@H]1O[C@H](CO)[C@@H](O)[C@H](O)[C@H]1O,-17.6%,inactive,inactive,–,–,–
CC(C)C(C(=O)N1CCCC1C(=O)O)N(C)C(=O)C(O)Cc1ccccc1 (stereo not given) (H-[PhLac]-[NMeV]-Pro-OH; configuration not given here),22.3%,inactive,inactive,–,–,–
COc1cccc2c1CCC[C@H]2CN(C)CCc1ccc2ccoc2c1,-3.57%,inactive,inactive,–,–,–
C/C=C/C=C/C(=O)OC1CC/C=C/C(O)C(O)C(CCC)OC1=O (stereo not given),-12.2%,inactive,inactive,–,–,–
C[C@@H]1O[C@@H](O[C@@H]2[C@@H](O)[C@H](O[C@@H]3[C@@H](O)[C@@H](O)[C@H](O[C@H]4[C@H](OC(=O)[C@]56CCC(C)(C)C[C@H]5C5=CCC7[C@@]8(C)C[C@H](O)[C@H](O[C@@H]9O[C@H](C(=O)O)[C@@H](O)[C@H](O)[C@H]9O)[C@@](C)(CO)C8[C@H](O)C[C@@]7(C)[C@]5(C)C[C@H]6O)O[C@@H](CO)[C@@H]4O)O[C@H]3C)OC[C@H]2O)[C@H](O)[C@H](O)[C@H]1O (stereo not given in full),12.2%,–,–,–,4.77% [at 11.2 µM],-9.03% [at 11.2 µM]
COc1ccnc2[nH]cc(C(=O)C(=O)N3CCN(C(=O)c4ccccc4)CC3C)c12 (stereo not given),-3%,inactive,inactive,–,–,–
CC(=O)O[C@H]1C[C@@]2(C)[C@@H](CC[C@H]3[C@@]4(C)C=CC(=O)[C@@H](C)[C@@H]4[C@H](O)C(=O)[C@@]32C)/C1=C(/CCC=C(C)C)C(=O)O,17.6%,inactive,inactive,–,–,–
Cn1ccc(NC(=O)c2cc(Oc3ccc(C(=O)N4CCC4)c(F)c3)c3c(c2)OC(C)(C)C3)n1,-12.3%,inactive,inactive,–,–,–
C/C=C1/[C@H](O[C@@H]2O[C@H](CO)[C@@H](O)[C@H](O)[C@H]2O)OC=C2C(=O)O[C@@H]3C[C@@H](C(C)CO)[C@H](COC(=O)C[C@H]21)[C@H]3C (stereo not given in full),-3.57%,inactive,inactive,–,–,–
COc1cc(O)cc2c1C(=O)OC(C)C2 (stereo not given),-13%,inactive,inactive,–,–,–
CC1(C)CCC2(C(=O)O)CCC3(C)C(=CCC4C5(C)CCC(O)C(C)(CO)C5C(O)CC43C)C2C1 (stereo not given),-18.8%,inactive,inactive,–,–,–
O=C(NCCCc1ccccc1)c1cccc(-c2cc(O)c3ncccc3c2)c1,7.67%,inactive,inactive,–,–,–
COC(=O)C1=COC(OC2OC(CO)C(O)C(O)C2O)C2C(C)C(OC(C)=O)C(OC(=O)c3ccccc3)C12 (stereo not given),-6.87%,inactive,inactive,–,–,–
